Experimental findings from PubChem BioAssay (NCATS) are described below.

Assay [1] addresses Lysosomal acid glucosylceramidase (Homo sapiens) (UniProt P04062). Briefly: Glucocerebrosidase-p2 (AID 348; in the data active = potency below about 10 µM; also: potency is read from the fitted curve at half-maximal effect). To be noted: purified GBA, blue fluorogenic substrate, 40 min. In outline:
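Compounds titrated from 0.6 nM upwards against 0.2 nM enzyme in pH 5.9 citric acid/KH2PO4, taurocholate, tween-20; blue fluorogenic substrate 80 uM, 40 min room temperature, stopped and read Ex 365/Em 440 for AC50.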

A short description of assay [2]: AP1 Signaling Pathway (AID 357).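 Also: ME-180 reporter cells stimulated with EGF at its EC50 level; % is scaled to controls: 0 for no effect and ±100 for the full control effect.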 Particulars: ME-180 AP-1-bla reporter, EGF-induced, beta-lactamase ratio, 5 h; at 7.69 µM (top of the series) unless noted. In outline:
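In this screen, ME-180 cells in Opti-MEM with 0.5% dialyzed FBS received EC50 EGF and compound titrations for 5 h. AP-1 reporter beta-lactamase was detected via CCF4 ratio, giving AC50 for positive and negative modulators.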

The target of assay [3] is Cytochrome P450 1A2 (Homo sapiens) (UniProt P05177). The assay can be described thus: p450-cyp1a2 (AID 410; calls by dose curve; also: potency is read from the fitted curve at half-maximal effect;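 as to activity change, negative = inhibition: -100% = full effect of reference inhibitor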). To be noted: recombinant CYP1A2, luciferin-ME demethylation, luminescence; series mostly up to 57 µM. In outline:
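Human CYP1A2 (20nM) demethylated Luciferin-ME at its Km (100uM) in 100mM KPO4. After 10 min compound preincubation, NADPH regeneration ran the reaction 60 min at room temperature. Luciferin was read by luminescence, normalized to 57 uM furafylline.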

Assay [4] is described as follows: NFAT Signaling Pathway (AID 444).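 Also: carbachol stimulus at about its EC50 of 1 µM final; % is scaled to controls: 0 for no effect and ±100 for the full control effect.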 Particulars: Jurkat NFAT-bla M1, carbachol, beta-lactamase ratio, 5 h; at 7.69 µM (top of the series) unless noted. In a few lines:
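Jurkat cells carrying an NFAT-driven β-lactamase reporter and co-transfected muscarinic M1 receptor were treated with compound plus carbachol (1 uM final, an EC50 level) for 5 h at 37 °C. CCF4 loading followed for 1 h at RT; 460/530 nm ratio gave %activity.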

Assay [5] is described as follows: Stat Signaling Pathway (AID 446).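 Also: ME-180 cervical cancer cells given 40 pM IL-6 alongside compound; SIE-controlled beta-lactamase reporter measured as 460/530 nm FRET emission ratio; % is scaled to controls: 0 for no effect and ±100 for the full control effect.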 To be noted: ME-180 (cervical carcinoma) SIE beta-lactamase reporter, IL-6 stimulated, 5 h; at 7.69 µM (top of the series) unless noted. In outline:
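IL-6/STAT signaling read in ME-180 cells via an SIE beta-lactamase reporter. Stimulus was 40 pM IL-6 (its AC50) for 5 hrs, so both activation and inhibition register.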

Assay [6] deals with Glucocorticoid receptor (Homo sapiens) (UniProt P04150). The assay can be described thus: GR-EFC Redistribution (AID 451; calls by dose curve; also: potency is read from the fitted curve at half-maximal effect). Particulars: CHO-K1 GR-EFC translocation, beta-gal luminescence, 2 h. In outline: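 CHO-K1 cells stably expressing nuclear-localized β-gal enzyme acceptor and GR fused C-terminally to the enzyme donor fragment; ligand-driven nuclear translocation restores β-gal by complementation. Compounds titrated up to 46 uM final, 2 h at 37 °C; luminescence read.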
Chain of Glucocorticoid receptor (Homo sapiens) (P04150 whole entry, looked up, the tested form may be a part): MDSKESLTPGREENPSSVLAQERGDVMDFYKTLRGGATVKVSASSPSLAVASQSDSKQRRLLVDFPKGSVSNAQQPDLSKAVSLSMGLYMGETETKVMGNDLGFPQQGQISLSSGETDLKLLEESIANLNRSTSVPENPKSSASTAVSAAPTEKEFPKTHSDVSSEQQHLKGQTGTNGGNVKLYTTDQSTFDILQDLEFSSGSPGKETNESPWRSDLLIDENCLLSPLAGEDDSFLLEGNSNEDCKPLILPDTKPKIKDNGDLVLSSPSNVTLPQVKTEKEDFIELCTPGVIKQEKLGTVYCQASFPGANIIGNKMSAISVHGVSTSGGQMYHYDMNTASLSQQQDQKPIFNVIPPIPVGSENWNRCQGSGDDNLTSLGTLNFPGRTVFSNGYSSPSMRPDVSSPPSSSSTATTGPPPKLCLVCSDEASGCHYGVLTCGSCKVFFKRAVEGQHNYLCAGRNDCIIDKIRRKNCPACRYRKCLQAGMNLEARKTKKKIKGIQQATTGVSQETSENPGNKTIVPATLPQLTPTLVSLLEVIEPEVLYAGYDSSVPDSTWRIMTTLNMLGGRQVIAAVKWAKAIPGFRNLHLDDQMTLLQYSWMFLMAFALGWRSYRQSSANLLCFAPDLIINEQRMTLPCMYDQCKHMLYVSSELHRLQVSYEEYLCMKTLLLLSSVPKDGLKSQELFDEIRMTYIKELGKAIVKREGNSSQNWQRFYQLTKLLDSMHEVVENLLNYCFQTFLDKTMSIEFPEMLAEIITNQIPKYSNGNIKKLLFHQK

Assay [7] concerns the target Mitogen-activated protein kinase 10 (Mus musculus) (UniProt Q61831). Briefly: JNK3 AlphaScreen Assay (AID 530).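 Also: kinase came from lysate of stimulated human HepG2 cells; % is scaled to controls: 0 for no effect and ±100 for the full control effect.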 To be noted: JNK3 lysate, c-Jun phosphorylation; series mostly up to 57.1 µM. In a few lines: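 JNK3 came from HepG2 lysates pre-activated with IL-1beta and TNF-alpha and phosphorylated biotinylated GST-cJun (1-79) at 10 uM ATP, pH 7.6, room temperature. Compounds were titrated. AlphaScreen signal used anti-phospho-cJun (Ser73) antibody.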
In general terms: Alpha assays give light when donor and acceptor beads are brought close together.

Assay [8] deals with 3',5'-cyclic-AMP phosphodiesterase 4B (Homo sapiens) (UniProt Q07343). The assay can be described thus: qHTS Assay for Inhibitors of PDE-IV (AID 607; active = well fitted activation curve with a large enough effect in the main read-out, with a control signal flat, not every such curve was filed as active; also: % of control where 0% means no effect). Particulars: HEK293 ACTOne CNG channel cells, membrane potential fluorescence; series mostly up to 22.9 µM. In a few lines:
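Live HEK293 cells with a modified cyclic nucleotide-gated (CNG) channel report intracellular cAMP via membrane-potential dye fluorescence (ex 535/em 590 nm). Endogenous PDE-IV was targeted. Compounds were tested at up to 22.9 uM final; RO 20-1724 100 uM served as control.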
(qHTS replaces the single test concentration by a dilution series.)

A short description of assay [9]: Primary qHTS for small molecule stabilizers of the endoplasmic reticulum resident proteome: Secreted ER Calcium Modulated Protein (SERCaMP) assay (AID 1508630; active = well fitted inhibition curve with a large enough effect; also: % is scaled to controls: 0 for no effect and ±100 for the full control effect). To be noted: SH-SY5Y GLuc-SERCaMP (Gaussia luciferase released on ER calcium loss) secretion, thapsigargin, luminescence; series mostly up to 38.4 µM. In outline:
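GLuc-SERCaMP-expressing SH-SY5Y cells, pretreated 16 h with compound, are challenged with thapsigargin to empty ER calcium stores; after 4 h, coelenterazine is added directly to the medium and luminescence is imaged.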

The target of assay [10] is Cytochrome P450 2C9 (Homo sapiens) (UniProt P11712). Briefly: qHTS Assay for Inhibitors and Substrates of Cytochrome P450 2C9 (AID 883; active = well fitted inhibition curve with a large enough effect; also: % is scaled to controls: 0 for no effect and ±100 for the full control effect; nearly all actives have a fitted effect of over 60% in size). To be noted: recombinant CYP2C9, luciferin-H luminescence, 60 min; series mostly up to 57.1 µM. In outline:
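Human CYP2C9 (10nM) hydroxylated Luciferin-H (100uM, at its KM) to luciferin in 25mM KPO4. Compound was preincubated 10 min at 37C, then NADPH regeneration started a 60 min reaction at 37C. Luminescence was read after detection reagent, normalized to 57uM sulphaphenazole.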

Assay [11] has as its target Cytochrome P450 3A4 (Homo sapiens) (UniProt P08684). Briefly: qHTS Assay for Inhibitors and Substrates of Cytochrome P450 3A4 (AID 884; active = well fitted inhibition curve with a large enough effect; also: % is scaled to controls: 0 for no effect and ±100 for the full control effect; nearly all actives have a fitted effect of over 50% in size). To be noted: recombinant CYP3A4, Luciferin-PPXE luminescence; series mostly up to 57.1 µM. In outline: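 20 nM human CYP3A4 with 25 uM Luciferin-PPXE (at KM) in 200 mM KPO4, preincubated 10 min with compound; NADPH regeneration started a 60 min RT reaction. Luciferin detected by luminescence, normalized to 57 uM ketoconazole as full inhibition.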

For assay [12], the target named is Cytochrome P450 2D6 (Homo sapiens) (UniProt P10635). The assay can be described thus: qHTS Assay for Inhibitors and Substrates of Cytochrome P450 2D6 (AID 891; active = well fitted inhibition curve with a large enough effect;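 also: luciferin methyl ether substrate demethylated by CYP2D6 with NADPH regeneration; % is scaled to controls: 0 for no effect and ±100 for the full control effect; nearly all actives have a fitted effect of over 60% in size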). To be noted: recombinant CYP2D6, luciferin-ME EGE luminescence; series mostly up to 57.1 µM. In outline:
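Human CYP2D6 (5 nM) with 30 uM Luciferin-ME EGE (at Km) in 100 mM KPO4, compound preincubated 10 min, then NADPH regeneration system for 60 min at room temperature. Luciferin read by luminescence; normalized to 1.43 uM quinidine.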

Assay [13] deals with Cytochrome P450 2C19 (Homo sapiens) (UniProt P33261). Briefly: qHTS Assay for Inhibitors and Substrates of Cytochrome P450 2C19 (AID 899; active = well fitted inhibition curve with a large enough effect; also: % is scaled to controls: 0 for no effect and ±100 for the full control effect; nearly all actives have a fitted effect of over 60% in size). Particulars: recombinant CYP2C19, luciferin-H EGE luminescence; series mostly up to 57.1 µM. In outline: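 Human CYP2C19 (5nM) with Luciferin-H EGE at 10uM (its KM) in 50mM KPO4 was preincubated with compound for 10 min at 37C. NADPH regeneration started a 60 min 37C reaction. Luciferin was read by luminescence, normalized to 57uM ketoconazole.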
Chain of Cytochrome P450 2C19 (Homo sapiens) (P33261 whole entry, looked up): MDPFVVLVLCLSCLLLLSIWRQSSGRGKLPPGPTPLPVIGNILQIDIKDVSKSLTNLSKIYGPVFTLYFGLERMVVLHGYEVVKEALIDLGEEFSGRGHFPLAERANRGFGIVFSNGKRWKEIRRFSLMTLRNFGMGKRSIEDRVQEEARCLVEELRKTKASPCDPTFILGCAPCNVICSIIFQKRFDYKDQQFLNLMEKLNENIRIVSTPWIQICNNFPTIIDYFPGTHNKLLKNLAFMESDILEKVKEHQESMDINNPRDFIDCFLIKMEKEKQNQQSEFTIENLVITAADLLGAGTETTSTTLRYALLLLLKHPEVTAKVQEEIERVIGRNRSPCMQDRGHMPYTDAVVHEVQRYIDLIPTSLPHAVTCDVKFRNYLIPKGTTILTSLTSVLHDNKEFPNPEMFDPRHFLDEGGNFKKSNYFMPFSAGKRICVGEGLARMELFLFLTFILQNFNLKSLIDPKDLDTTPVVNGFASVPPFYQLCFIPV

Values without a mark were called inactive. Records with an inconclusive call do not appear. Calls of active or inactive are those of the source. Unless noted, calls follow the shape of the dose curve; as a rule, active = well fitted curve in either direction with a large enough effect (not every such curve was filed as active); inconclusive = small, poorly fitted or top-dose-only effect, or another doubt; inactive = flat fitted curve, though single readings scatter. Where only a bound is given, the exact number is not on record here.

Chain of Cytochrome P450 1A2 (Homo sapiens) (P05177 whole entry, looked up): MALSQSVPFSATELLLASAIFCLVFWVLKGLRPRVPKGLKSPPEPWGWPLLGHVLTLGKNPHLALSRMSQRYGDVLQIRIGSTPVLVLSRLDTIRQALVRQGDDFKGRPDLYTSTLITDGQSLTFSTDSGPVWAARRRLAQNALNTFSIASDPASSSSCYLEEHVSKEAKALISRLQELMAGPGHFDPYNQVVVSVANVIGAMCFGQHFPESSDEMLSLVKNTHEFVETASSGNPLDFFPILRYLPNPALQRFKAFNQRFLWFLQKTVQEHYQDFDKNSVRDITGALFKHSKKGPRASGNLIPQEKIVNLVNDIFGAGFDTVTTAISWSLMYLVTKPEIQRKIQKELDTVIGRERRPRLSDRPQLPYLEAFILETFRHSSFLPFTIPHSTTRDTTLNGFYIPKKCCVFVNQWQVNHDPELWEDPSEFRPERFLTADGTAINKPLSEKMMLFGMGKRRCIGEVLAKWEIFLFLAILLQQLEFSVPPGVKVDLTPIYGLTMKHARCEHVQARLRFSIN
Chain of 3',5'-cyclic-AMP phosphodiesterase 4B (Homo sapiens) (Q07343 whole entry, looked up): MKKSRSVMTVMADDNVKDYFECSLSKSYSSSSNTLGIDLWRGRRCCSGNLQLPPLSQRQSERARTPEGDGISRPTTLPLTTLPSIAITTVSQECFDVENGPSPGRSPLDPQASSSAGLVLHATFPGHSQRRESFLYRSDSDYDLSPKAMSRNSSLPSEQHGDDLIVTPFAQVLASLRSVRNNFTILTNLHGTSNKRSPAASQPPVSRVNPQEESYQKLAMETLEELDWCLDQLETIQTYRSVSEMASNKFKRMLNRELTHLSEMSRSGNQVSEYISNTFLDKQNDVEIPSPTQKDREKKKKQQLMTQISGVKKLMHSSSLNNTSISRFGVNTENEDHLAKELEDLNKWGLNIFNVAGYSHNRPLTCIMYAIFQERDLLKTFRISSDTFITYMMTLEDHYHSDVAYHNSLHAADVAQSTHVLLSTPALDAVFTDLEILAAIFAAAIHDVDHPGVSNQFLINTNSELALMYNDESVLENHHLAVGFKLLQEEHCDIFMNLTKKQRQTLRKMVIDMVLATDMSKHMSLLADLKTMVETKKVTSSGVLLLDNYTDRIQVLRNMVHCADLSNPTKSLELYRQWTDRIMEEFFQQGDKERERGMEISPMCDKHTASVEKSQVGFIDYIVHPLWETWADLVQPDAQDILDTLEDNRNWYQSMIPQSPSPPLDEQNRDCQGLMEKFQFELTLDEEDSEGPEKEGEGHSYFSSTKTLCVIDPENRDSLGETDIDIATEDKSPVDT
Chain of Lysosomal acid glucosylceramidase (Homo sapiens) (P04062 whole entry, looked up): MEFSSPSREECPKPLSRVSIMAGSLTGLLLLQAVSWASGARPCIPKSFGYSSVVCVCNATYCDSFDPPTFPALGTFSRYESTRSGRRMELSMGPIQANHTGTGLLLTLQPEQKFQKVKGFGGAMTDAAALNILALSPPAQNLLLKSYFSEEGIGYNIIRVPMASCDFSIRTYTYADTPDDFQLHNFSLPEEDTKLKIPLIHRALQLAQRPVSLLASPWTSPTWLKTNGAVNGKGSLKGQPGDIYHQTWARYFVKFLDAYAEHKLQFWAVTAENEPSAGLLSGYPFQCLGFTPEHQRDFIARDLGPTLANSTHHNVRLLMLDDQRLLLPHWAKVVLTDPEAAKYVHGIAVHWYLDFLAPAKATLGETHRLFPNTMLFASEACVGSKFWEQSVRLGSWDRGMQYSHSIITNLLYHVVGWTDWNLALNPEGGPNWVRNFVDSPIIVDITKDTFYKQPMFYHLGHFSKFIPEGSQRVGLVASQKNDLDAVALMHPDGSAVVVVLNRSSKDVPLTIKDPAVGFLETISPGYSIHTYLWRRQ
Chain of Cytochrome P450 2D6 (Homo sapiens) (P10635 whole entry, looked up): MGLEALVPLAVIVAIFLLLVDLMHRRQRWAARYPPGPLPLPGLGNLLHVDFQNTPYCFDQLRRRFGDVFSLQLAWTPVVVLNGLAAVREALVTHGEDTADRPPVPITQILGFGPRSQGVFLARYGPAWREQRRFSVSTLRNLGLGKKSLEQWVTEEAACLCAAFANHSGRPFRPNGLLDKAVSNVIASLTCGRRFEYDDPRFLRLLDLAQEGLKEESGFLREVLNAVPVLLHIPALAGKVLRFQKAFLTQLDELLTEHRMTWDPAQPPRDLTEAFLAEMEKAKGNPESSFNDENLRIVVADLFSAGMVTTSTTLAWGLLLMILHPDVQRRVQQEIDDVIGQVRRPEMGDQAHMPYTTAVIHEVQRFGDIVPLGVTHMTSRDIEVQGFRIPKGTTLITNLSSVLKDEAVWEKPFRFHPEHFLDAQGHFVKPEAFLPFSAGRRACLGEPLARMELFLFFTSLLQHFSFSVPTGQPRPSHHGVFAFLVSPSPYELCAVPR
Chain of Cytochrome P450 3A4 (Homo sapiens) (P08684 whole entry, looked up): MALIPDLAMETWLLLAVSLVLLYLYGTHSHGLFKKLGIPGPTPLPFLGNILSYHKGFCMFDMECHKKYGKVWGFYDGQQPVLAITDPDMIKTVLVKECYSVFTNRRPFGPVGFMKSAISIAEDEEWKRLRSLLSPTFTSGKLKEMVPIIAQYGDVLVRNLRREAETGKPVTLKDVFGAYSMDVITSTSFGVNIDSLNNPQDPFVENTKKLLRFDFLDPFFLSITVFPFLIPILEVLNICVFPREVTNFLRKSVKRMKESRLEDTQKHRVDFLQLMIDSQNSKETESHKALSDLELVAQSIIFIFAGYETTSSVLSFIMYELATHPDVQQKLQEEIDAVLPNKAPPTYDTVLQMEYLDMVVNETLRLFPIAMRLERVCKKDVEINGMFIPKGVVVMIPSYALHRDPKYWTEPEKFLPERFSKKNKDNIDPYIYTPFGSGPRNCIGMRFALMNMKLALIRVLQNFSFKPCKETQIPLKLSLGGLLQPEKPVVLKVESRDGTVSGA
Chain of Cytochrome P450 2C9 (Homo sapiens) (P11712 whole entry, looked up): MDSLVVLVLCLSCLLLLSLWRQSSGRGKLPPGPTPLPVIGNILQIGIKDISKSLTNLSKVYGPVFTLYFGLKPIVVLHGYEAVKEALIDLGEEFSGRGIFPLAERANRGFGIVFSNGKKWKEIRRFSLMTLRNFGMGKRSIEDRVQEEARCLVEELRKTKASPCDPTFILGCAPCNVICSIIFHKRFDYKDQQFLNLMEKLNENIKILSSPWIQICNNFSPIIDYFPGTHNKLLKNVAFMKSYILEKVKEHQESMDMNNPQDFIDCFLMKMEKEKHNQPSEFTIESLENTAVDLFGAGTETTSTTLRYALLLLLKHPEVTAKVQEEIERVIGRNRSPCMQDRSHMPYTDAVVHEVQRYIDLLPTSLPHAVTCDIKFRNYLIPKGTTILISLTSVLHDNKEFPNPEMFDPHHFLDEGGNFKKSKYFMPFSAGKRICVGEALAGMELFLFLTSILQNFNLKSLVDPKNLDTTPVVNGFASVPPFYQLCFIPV

As to `O=C(Nc1ccccc1)N1CC2(CCN(C(=O)c3cnccn3)CC2)C1`, the Potency in assay [1] is above 11.4 µM; in assay [3], 20 µM (active); in assay [6], above 46 µM. In addition, the values for the activity change, negative = inhibition in assay [2] and in assay [4] were -11.2% and 4.45%, respectively. For the same molecule, in [5], the activity, negative = inhibition is 2.96%. The Potency entry in [7] and in [8] was “inactive” each time. Moreover, the result in assay [9] was inactive.

Take `O=C(c1cnccn1)N1CCC2(CCCN(c3ncccn3)C2)CC1`: the Potency in [1] is above 11.4 µM; in [6], above 46 µM. For the same molecule, the values for the activity change, negative = inhibition in assay [2] and in assay [4] were -8.6% and 13.2%, respectively. Besides, the Potency entry in [3], in assay [7] and in assay [8] was “inactive” throughout. In addition, in assay [5], the activity, negative = inhibition is -0.387%. Moreover, in assay [9], the result was inactive.

Consider `O=C(c1ccco1)N1CCC[C@@]2(CCN(c3cccc(-c4ccccc4)c3)C2)C1`, for which the Potency in assay [1] is above 11.4 µM; in assay [3] it was 15.8 µM (active); in assay [6], above 46 µM. In addition, the values for the activity change, negative = inhibition in assay [2] and in assay [4] were -1.52% and -22.9%, respectively. Besides, in assay [5], the activity, negative = inhibition was 3.03%. The result in [9] was inactive.

Consider `O=C(c1cnccn1)N1CCC2(CCCN(c3ccc(-c4ccccc4)cc3)C2)CC1`, for which the Potency was above 11.4 µM in assay [1], 25.1 µM (active) in assay [3] and above 46 µM in assay [6]. Further, the activity change, negative = inhibition in assay [2] is -27.9%; in [4], -14.8%. For the same molecule, the activity, negative = inhibition in assay [5] is 8.97%. Besides, the Potency entry in [7] and in assay [8] was “inactive” each time. The outcome in assay [9] was inactive.

With `COc1ccc(NC(=O)N2CCC3(CC2)CCN(C(=O)c2cccn2C)CC3)cc1`, the Potency is above 11.4 µM in assay [1] and above 46 µM in [6]. The results for the activity change, negative = inhibition in assay [2] and in assay [4] were -7.7% and -0.784%, respectively. The Potency result in assay [3], in [7] and in assay [8] was “inactive” in each case. The activity, negative = inhibition in assay [5] is 2.55%. For the same molecule, the result in assay [9] was inactive.

Regarding `CC(=O)N1CCC2(CC1)CCN(c1ccccn1)CC2`, the Potency is above 11.4 µM in assay [1] and above 46 µM in [6]. In addition, the activity change, negative = inhibition is 1.64% in assay [2] and -29.8% in assay [4]. Further, the Potency result in [3], in [7] and in assay [8] was “inactive” each time. Besides, the activity, negative = inhibition in assay [5] is 6.98%. In assay [9], the result was inactive.

For `CS(=O)(=O)N1CCC[C@@]2(CCN(c3ncccn3)C2)C1`, the Potency is above 11.4 µM in assay [1] and above 46 µM in [6]. Also, the activity change, negative = inhibition is -9.3% in [2] and 16.2% in assay [4]. Moreover, the Potency result in assay [3], in assay [7] and in assay [8] was “inactive” throughout. For the same molecule, the activity, negative = inhibition in assay [5] is -19.8%. The outcome in assay [9] was inactive.

Consider `N#Cc1cccc(NC(=O)N2CC[C@@]3(CCCN(C(=O)c4cc(C(F)(F)F)cc(C(F)(F)F)c4)C3)C2)c1`, for which the Potency in assay [1] was above 11.4 µM; in assay [6], above 46 µM. The activity change, negative = inhibition was 3.48% in [2] and 5.16% in [4]. Further, the Potency entry in assay [3], in assay [7], in [8], in assay [10], in assay [11] and in [12] was “inactive” in each case. Moreover, the Potency entry in assay [13] was “inactive”. Moreover, the activity, negative = inhibition in assay [5] was -10.2%. Besides, the outcome in assay [9] was inactive.

With `Cc1noc(C)c1C(=O)N1CCC2(CCN(Cc3nccs3)CC2)CC1`, the figures for the Potency in assay [1], in assay [3] and in assay [6] were above 11.4 µM, 12.6 µM (active) and above 46 µM, respectively. Also, the activity change, negative = inhibition in assay [2] was 11.4%; in [4], -0.611%. Besides, in assay [5], the activity, negative = inhibition is 11.5%. In addition, the Potency result in assay [7] and in [8] was “inactive” throughout. Further, the result in assay [9] was inactive.

Turning to `COC(=O)N1CCC2(CC1)CN(C(=O)Nc1ccc(OC)cc1)C2`, the Potency is above 11.4 µM in [1] and above 46 µM in [6]. Also, the activity change, negative = inhibition in assay [2] is -27.1%; in assay [4], 14.1%. Besides, the Potency entry in assay [3], in [7] and in assay [8] was “inactive” each time. Further, the activity, negative = inhibition in assay [5] was -0.967%. In assay [9], the result was inactive.
